This passage reports Percent Effect results from ChEMBL document CHEMBL3988442, “University of Dundee, Small-Polar-MMV Screening Library” (2021).

For some of these results: Entries with a potency or affinity are not part of this list.

What all share (parameters): scale not given: direction of the effect not stated beside the values
In assay [1] the target is Protein translocase subunit SecA (Escherichia coli (strain K12)) (UniProt P10408). In words: Assay to Identify E. coli SecA ATPase Inhibitors. In kind it is functional. Particulars: 30 µM.
For assay [2], the target named is T1, Ubiquitin-activating enzyme e1, putative (Leishmania donovani (strain BPK282A1)) (UniProt E9BSI1).
T1 sequence (whole entry): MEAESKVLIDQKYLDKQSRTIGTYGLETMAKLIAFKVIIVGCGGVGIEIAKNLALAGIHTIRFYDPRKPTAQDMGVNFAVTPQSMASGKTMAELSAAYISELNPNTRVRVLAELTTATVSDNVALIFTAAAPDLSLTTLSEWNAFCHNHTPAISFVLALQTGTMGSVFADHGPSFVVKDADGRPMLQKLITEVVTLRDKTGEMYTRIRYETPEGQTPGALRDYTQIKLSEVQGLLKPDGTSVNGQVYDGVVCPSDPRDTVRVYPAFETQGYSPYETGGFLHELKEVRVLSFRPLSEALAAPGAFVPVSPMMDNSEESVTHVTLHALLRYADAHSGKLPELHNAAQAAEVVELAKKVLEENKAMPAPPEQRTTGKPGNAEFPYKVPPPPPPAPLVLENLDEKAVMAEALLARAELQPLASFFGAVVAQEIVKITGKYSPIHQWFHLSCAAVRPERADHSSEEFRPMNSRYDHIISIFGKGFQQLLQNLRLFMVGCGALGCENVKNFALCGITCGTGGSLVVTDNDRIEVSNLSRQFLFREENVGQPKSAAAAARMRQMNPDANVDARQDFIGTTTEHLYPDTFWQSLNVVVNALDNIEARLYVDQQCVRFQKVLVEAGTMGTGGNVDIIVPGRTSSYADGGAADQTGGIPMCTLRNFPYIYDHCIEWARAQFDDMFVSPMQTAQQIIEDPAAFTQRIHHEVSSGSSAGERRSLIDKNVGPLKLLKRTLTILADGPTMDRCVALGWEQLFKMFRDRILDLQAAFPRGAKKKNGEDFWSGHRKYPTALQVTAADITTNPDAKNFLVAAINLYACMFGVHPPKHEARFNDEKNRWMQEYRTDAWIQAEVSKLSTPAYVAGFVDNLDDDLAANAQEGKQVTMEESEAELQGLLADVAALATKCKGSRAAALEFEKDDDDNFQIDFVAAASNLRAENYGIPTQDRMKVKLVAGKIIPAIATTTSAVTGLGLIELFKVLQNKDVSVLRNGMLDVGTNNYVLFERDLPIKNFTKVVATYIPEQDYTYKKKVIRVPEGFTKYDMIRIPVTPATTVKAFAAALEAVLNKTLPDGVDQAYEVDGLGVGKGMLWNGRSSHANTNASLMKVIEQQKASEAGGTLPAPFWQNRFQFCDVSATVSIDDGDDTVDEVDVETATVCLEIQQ
In words: Leishmania donovani Ubiquitin Activating Enzyme (LdE1). The class given is functional. Particulars: 30 µM.

The target in assay [3] is AMP-activated protein kinase, AMPK (Homo sapiens) (UniProt P54646+O43741+P54619+Q9UGJ0+Q9Y478+Q13131+Q9UGI9). In words: AMP-dependent Kinase enzyme assay. An in vitro enzyme assay that detects ADP turnover that is directly proportional to AMPK activity. This uses naive AMPK that is activated during the assay with MK-8722. The class given is functional. Particulars: 30 µM.

Assay [4] deals with Sialic acid-binding Ig-like lectin 9 (Homo sapiens) (UniProt Q9Y336). In words: Hs-Siglec9 ALPHAscreen SOP 20170721. The following applies: 10 µM. For orientation: Bead proximity is the source of the signal in Alpha formats.
Assay [5] has as its system Trypanosoma cruzi. In words: Trypanosoma cruzi phosphomannomutase and mannose-1-phosphate guanylyltransferase assay. The following applies: 10 µM. In kind it is functional.
The target of assay [6] is T2, Arginase-2, mitochondrial (Homo sapiens) (UniProt P78540).
T2 sequence (whole entry): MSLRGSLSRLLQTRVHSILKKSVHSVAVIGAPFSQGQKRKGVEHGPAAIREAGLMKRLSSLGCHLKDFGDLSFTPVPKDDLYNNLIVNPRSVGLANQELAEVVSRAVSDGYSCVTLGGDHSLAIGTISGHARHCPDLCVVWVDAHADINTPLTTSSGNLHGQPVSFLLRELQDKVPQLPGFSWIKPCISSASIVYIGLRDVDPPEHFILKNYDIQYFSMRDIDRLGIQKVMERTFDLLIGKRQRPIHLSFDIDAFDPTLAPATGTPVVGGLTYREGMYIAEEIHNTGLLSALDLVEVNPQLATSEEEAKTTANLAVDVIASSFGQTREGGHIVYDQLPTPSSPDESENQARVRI
In words: in vitro enzyme assay to detect the production of urea directly proportional to the activity of Arginase II. Note: in the data most compounds retested in dose-response had high values. The class given is functional. The following applies: 33.3 µM.

Assay [7] has as its target T3, Proteasome subunit beta (Trypanosoma cruzi) (UniProt O96673).
T3 sequence (whole entry): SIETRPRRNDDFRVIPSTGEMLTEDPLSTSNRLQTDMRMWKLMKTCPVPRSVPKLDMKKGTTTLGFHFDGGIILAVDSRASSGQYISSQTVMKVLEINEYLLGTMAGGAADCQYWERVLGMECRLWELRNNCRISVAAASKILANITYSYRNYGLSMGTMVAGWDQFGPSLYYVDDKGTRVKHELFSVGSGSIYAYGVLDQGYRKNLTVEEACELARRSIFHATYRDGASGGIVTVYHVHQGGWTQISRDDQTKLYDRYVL
In words: Trypanosoma cruzi proteasome chymotrypsin-like activity (TcProtChymo) assay. Note: in the data most compounds retested in dose-response had high values. In kind it is functional. The following applies: 9.37 µM.

The species entered for assay [8] is Homo sapiens. In words: To identify inhibition of the IFN signalling (Jak-Stat) pathway via expression of an eGFP reporter gene under the control of an IFN-stimulated response element (ISRE) containing MxA promoter. In kind it is functional. Particulars: 30 µM. On the technique in general: A reporter such as luciferase makes a cellular process visible.
Assay [9] deals with T4, Tyrosyl-tRNA synthetase, putative (Trypanosoma cruzi (strain CL Brener)) (UniProt Q4DSP6).
T4 sequence (whole entry): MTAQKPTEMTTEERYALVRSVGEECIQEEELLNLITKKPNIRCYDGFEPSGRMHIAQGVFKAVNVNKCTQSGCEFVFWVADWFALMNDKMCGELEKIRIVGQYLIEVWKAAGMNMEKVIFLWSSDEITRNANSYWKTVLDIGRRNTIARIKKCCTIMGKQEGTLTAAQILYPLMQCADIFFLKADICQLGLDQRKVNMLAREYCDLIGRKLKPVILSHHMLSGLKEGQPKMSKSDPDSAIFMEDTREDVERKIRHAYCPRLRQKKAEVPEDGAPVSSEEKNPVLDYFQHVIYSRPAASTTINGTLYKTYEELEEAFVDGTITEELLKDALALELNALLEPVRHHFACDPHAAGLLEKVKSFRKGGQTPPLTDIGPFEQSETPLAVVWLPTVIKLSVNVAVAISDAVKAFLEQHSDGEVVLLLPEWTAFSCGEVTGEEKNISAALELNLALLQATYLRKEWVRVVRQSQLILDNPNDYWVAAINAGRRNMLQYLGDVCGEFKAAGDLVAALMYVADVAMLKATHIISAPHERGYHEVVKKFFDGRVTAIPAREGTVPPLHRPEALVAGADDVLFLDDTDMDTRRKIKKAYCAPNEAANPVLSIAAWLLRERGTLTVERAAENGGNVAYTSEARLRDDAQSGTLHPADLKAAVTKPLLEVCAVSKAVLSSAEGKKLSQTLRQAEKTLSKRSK
In words: Trypanosoma cruzi tyrosyl tRNA synthetase (TcYRS) _High Tyrosine SOP. Note: in the data most compounds retested in dose-response had high values. The following applies: 30 µM. In kind it is functional.

Assay [10] deals with T4, Tyrosyl-tRNA synthetase, putative (Trypanosoma cruzi (strain CL Brener)). In words: Trypanosoma cruzi tyrosyl tRNA synthetase (TcYRS) SOP. The class given is functional. The following applies: 30 µM.
The target in assay [11] is Chromo domain-containing protein 1 (Saccharomyces cerevisiae (strain ATCC 204508 / S288c) (Baker's yeast)) (UniProt P32657). In words: ScCHD-1 Enzyme Inhibition Assay. Note: in the data most compounds retested in dose-response had high values. The class given is functional. The following applies: 30 µM.
Chromo domain-containing protein 1 (Saccharomyces cerevisiae (strain ATCC 204508 / S288c) (Baker's yeast)), sequence (P32657 whole entry, the tested form may be a part): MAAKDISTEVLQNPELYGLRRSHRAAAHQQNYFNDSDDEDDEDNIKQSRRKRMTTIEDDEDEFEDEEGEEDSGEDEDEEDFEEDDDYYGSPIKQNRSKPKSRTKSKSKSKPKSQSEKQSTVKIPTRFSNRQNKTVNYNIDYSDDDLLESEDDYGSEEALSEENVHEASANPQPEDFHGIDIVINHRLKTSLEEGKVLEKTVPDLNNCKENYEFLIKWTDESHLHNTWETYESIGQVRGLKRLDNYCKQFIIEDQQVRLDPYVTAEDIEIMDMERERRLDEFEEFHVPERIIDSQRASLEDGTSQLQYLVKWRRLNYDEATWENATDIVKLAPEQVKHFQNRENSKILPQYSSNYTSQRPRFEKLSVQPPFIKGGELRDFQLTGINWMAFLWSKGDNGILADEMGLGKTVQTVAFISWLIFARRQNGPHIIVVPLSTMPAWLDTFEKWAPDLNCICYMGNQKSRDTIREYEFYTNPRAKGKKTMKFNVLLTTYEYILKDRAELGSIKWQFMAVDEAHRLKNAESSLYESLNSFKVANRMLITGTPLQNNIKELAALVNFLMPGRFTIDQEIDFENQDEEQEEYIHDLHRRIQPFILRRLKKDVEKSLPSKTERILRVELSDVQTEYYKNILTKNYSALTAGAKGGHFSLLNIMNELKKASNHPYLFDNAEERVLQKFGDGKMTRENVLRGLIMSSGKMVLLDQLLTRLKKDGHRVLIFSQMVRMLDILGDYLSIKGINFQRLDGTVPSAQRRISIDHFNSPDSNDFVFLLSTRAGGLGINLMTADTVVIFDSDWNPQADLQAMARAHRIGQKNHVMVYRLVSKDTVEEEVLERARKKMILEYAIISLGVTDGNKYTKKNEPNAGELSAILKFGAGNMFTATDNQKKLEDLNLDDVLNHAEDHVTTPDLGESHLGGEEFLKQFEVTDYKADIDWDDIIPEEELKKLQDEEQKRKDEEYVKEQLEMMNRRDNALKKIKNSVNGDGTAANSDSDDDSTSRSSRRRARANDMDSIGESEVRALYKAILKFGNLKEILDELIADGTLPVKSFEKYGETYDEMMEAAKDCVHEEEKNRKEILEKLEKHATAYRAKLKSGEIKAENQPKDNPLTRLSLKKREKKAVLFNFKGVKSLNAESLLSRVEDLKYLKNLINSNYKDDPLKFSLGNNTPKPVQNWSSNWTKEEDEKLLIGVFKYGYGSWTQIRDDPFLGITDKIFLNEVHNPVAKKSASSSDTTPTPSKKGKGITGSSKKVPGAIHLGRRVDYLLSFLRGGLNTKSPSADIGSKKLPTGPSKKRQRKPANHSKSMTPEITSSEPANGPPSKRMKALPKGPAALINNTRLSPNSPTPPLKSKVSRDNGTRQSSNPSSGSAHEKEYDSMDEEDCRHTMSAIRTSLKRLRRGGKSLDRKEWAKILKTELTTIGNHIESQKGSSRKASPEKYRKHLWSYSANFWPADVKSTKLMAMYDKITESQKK

Sialic acid-binding Ig-like lectin 9 (Homo sapiens), sequence (Q9Y336 whole entry): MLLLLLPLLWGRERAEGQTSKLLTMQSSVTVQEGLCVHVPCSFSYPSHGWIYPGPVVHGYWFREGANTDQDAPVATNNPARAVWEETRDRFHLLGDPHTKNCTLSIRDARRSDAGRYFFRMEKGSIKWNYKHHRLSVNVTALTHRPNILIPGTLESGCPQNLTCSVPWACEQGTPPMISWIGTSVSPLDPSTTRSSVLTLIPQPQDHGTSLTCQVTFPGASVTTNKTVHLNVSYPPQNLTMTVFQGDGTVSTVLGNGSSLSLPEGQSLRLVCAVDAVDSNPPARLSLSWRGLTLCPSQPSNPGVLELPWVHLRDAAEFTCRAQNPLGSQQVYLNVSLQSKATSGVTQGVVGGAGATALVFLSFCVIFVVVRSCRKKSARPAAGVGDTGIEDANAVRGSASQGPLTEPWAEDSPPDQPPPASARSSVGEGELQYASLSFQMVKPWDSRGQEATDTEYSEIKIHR
Protein translocase subunit SecA (Escherichia coli (strain K12)), sequence (P10408 whole entry): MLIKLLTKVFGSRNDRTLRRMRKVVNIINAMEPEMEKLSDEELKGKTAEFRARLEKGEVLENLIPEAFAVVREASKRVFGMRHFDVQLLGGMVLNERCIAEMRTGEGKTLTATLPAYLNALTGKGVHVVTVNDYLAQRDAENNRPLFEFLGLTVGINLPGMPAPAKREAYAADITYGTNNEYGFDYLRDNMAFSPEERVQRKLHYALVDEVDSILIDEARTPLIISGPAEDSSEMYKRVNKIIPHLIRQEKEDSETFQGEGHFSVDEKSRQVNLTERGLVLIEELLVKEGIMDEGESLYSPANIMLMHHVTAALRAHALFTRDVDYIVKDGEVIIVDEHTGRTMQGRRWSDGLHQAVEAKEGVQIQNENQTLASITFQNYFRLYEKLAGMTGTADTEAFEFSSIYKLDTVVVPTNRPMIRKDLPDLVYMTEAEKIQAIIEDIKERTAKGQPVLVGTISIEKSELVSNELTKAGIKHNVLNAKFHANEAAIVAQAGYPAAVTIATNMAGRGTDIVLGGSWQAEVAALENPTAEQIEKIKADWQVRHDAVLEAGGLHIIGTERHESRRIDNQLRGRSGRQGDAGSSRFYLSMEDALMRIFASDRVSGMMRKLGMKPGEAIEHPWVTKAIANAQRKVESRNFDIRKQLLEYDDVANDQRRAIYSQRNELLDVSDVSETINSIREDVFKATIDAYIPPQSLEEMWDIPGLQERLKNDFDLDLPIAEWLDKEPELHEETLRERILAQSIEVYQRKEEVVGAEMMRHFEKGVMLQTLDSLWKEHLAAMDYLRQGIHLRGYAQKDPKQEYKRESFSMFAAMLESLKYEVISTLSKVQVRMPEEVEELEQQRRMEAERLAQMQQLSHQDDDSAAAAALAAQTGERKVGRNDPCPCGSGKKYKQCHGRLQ

With `Fc1ccc2c(c1)C(NCc1nnc3n1CCCCC3)CCCO2` (stereo not drawn), the Percent Effect in assay [1] is -2.96%; in [2], 8.11%; in assay [3], -2.29%; in [4], 19.3%; in [5] it was 7.92%; in assay [6] it was 23.1%. For the same compound, the Percent Effect in assay [7] is -1.12%; in [8], 0.659%; in assay [9], 2.15%; in [10], 8.64%; in assay [11], -12.5%.
With `Cc1ccc(NC2CCN(C(=O)CCNS(C)(=O)=O)CC2)nn1`, the Percent Effect in assay [1] was -4.31%; in [2], -2.7%; in [3], -5.25%; in assay [4] it was 9%; in assay [5] it was -0.279%; in assay [6], -5.36%. In addition, the Percent Effect was -5.21% in assay [7]; 2.45% in [8]; 1.98% in [9]; 6.1% in assay [10]; 7.54% in assay [11].
As for `CCn1cnnc1CNC(=O)NCC(c1cccs1)N1CCCC1` (stereo not drawn), the Percent Effect in [1] is -2.72%; in assay [2] it was 18.2%; in assay [3], 0.236%; in [4], 9.73%; in [5] it was 2.43%; in assay [6], -1.42%. The Percent Effect is 8.11% in assay [7]; 10.8% in [8]; 5.83% in [9]; 19.5% in assay [10]; -6.68% in assay [11].
Regarding `CCc1csc(C2CCCN(C(=O)c3ccnc(N(C)C)c3)C2)n1` (stereo not drawn), the Percent Effect in assay [1] is -1.95%; in assay [2], 13.2%; in assay [3], 0.891%; in assay [4], -9.58%; in assay [5] it was 4.58%; in assay [6], -3.55%. Besides, the Percent Effect in assay [7] is 7.77%; in [8] it was 41.7%; in assay [9], 4.25%; in assay [10] it was 13%; in [11] it was -4.33%.
Turning to `CCNC(=O)CN1CCCN(C(=O)C2CCCc3[nH]ncc32)CC1` (stereo not drawn), the Percent Effect is -3.9% in [1]; 8.11% in [2]; -2.94% in [3]; 6.84% in assay [4]; 1.66% in [5]; 5.21% in assay [6]. For the same compound, the Percent Effect was 5.75% in assay [7]; -11.9% in [8]; 3.23% in [9]; 8.64% in assay [10]; -4.21% in assay [11].
In the case of `c1cnn(Cc2nnc(C3CCN(C4CCOCC4)CC3)n2C2CC2)c1`, the Percent Effect in assay [1] is -7.04%; in [2], 13.3%; in assay [3] it was -7%; in [4] it was 24.9%; in assay [5], 3.99%; in assay [6], 5.73%. The Percent Effect in [7] was determined as 16.2%; in assay [8] it was 12.2%; in assay [9], 7.1%; in assay [10] it was 16.1%; in assay [11], 103%.
For `CCS(=O)(=O)N1CCC(c2nc3ccc(-c4ccccc4)cn3n2)CC1`, the Percent Effect in assay [1] was -0.159%; in assay [2], -2.74%; in assay [3], -1.18%; in [4] it was 0.509%; in [5], 5.75%; in assay [6] it was 0.399%. The Percent Effect was 10% in assay [7]; -3.81% in [8]; -24% in [9]; 8.64% in assay [10]; 2.57% in [11].
Consider `CN(Cc1ccco1)Cc1ccccc1CNC(=O)c1cc[nH]n1`, for which the Percent Effect in assay [1] is -2.78%; in assay [2], 0%; in assay [3], -0.254%; in [4] it was 5.67%; in [5], -6.56%; in [6] it was 0.952%. In addition, the Percent Effect was 15.2% in assay [7]; 18.9% in assay [8]; 1.59% in [9]; 4.88% in assay [10]; -4.37% in assay [11].
